Test results from PubChem BioAssay AID1159580 (chemical genetic matrix, 2015).
Hit rate of the full screen: of about 5,500 compounds, about 2,000 (36%) were called active. About 18% were inconclusive and are not listed. Some of the results follow. A number with no mark means an inactive call. Cut-off read from the data, not from the text of the source: active = normalized growth mostly below about 0.91 (no sharp cut-off); inconclusive = no clear call, values can overlap the other calls; inactive = mostly above about 0.92.

Experiment: chemical genetic growth profiling, strain panel (AID 1159580);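 note: tested at 20 µM; growth read once vehicle control cultures reached saturation at 30 °C; 1 = growth at the plate median or of vehicle wells; lower values mean less growth of the strain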
Details: S. cerevisiae deletion strains, growth OD
[1] = locus YDL101C, strain DUN1, active compounds read low
[2] = locus YHR030C, strain SLT2, active compounds read low
[3] = locus YAL013W, strain DEP1, active compounds read low
[4] = locus YBR229C, strain ROT2, active compounds read low
[5] = locus YDR150W, strain NUM1, active compounds read low
[6] = locus YEL061C, strain CIN8, active compounds read low
[7] = locus YGR078C, strain PAC10, active compounds read low
[8] = locus YHR087W, strain rtc3, active compounds read low
[9] = locus YJL187C, strain SWE1, active compounds read low
[10] = locus YJR043C, strain POL32, active compounds read low
[11] = locus YJR075W, strain HOC1, active compounds read low
[12] = locus YLR039C, strain RIC1, active compounds read low
[13] = locus YLR058C, strain SHM2 (second series), active compounds read low
[14] = locus YLR085C, strain ARP6, active compounds read low
[15] = locus YLR262C, strain YPT6, active compounds read low
[16] = locus YML094W, strain GIM5, active compounds read low
[17] = locus YMR219W, strain ESC1, active compounds read low
[18] = locus YMR263W, strain SAP30, active compounds read low
[19] = locus YMR307W, strain GAS1, active compounds read low
[20] = locus YNL153C, strain GIM3, active compounds read low
[21] = locus YNL298W, strain CLA4 (second series), active compounds read low
[22] = locus YNL322C, strain KRE1, active compounds read low
[23] = locus YNR030W, strain Alg12, active compounds read low
[24] = locus YPL055C, strain LGE1, active compounds read low
[25] = locus YPL241C, strain CIN2, active compounds read low
[26] = locus YPR135W, strain CTF4, active compounds read low

Nc1ccc(N2CCN(c3ccc(C(F)(F)F)cn3)CC2)nc1
normalized growth (locus YAR019C, strain CDC15, active compounds read low): 0.974
normalized growth (locus YBL105C, strain PKC1, active compounds read low): 0.984
normalized growth (locus YBR135W, strain CKS1, active compounds read low): 0.969
normalized growth (locus YBR136W, strain MEC1, active compounds read low): 0.983
normalized growth (locus YBR160W, strain CDC28, active compounds read low): 0.964
normalized growth (locus YDL017W, strain CDC7, active compounds read low): 0.98
normalized growth (locus YDL028C, strain MPS1, active compounds read low): 0.949
normalized growth [1]: 0.987
normalized growth (locus YDL108W, strain KIN28, active compounds read low): 0.966
normalized growth (locus YDL132W, strain cdc53, active compounds read low): 0.992
normalized growth (locus YDL214C, strain PRR2, active compounds read low): 0.927
normalized growth (locus YDR052C, strain DBF4, active compounds read low): 0.988
normalized growth (locus YDR054C, strain cdc34, active compounds read low): 0.994
normalized growth (locus YDR226W, strain ADK1, active compounds read low): 0.975
normalized growth (locus YDR477W, strain SNF1, active compounds read low): 0.862
normalized growth (locus YER123W, strain YCK3, active compounds read low): 0.879
normalized growth (locus YER133W, strain GLC7, active compounds read low): 0.916
normalized growth (locus YFL009W, strain cdc4, active compounds read low): 0.968
normalized growth (locus YFL029C, strain CAK1, active compounds read low): 0.971
normalized growth (locus YFR003C, strain YPI1, active compounds read low): 0.981
normalized growth (locus YFR019W, strain FAB1, active compounds read low): 0.862
normalized growth (locus YFR028C, strain CDC14, active compounds read low): 0.982
normalized growth (locus YGR040W, strain KSS1, active compounds read low): 0.865
normalized growth (locus YGR052W, strain FMP48, active compounds read low): 0.968
normalized growth (locus YGR092W, strain DBF2, active compounds read low): 0.722
normalized growth [2]: 0.724 (active)
normalized growth (locus YHR079C, strain IRE1, active compounds read low): 0.948
normalized growth (locus YHR082C, strain KSP1, active compounds read low): 0.966
normalized growth (locus YHR205W, strain SCH9, active compounds read low): 0.986
normalized growth (locus YIL147C, strain SLN1, active compounds read low): 0.973
normalized growth (locus YJL095W, strain BCK1, active compounds read low): 0.809
normalized growth (locus YJL128C, strain PBS2, active compounds read low): 1.02
normalized growth (locus YJL157C, strain FAR1, active compounds read low): 0.921
normalized growth (locus YJR016C, strain ILV3, active compounds read low): 0.976
normalized growth (locus YJR066W, strain TOR1 (second series), active compounds read low): 0.775
normalized growth (locus YJR066W, strain TOR1, active compounds read low): 0.879
normalized growth (locus YKL048C, strain ELM1, active compounds read low): 1.03
normalized growth (locus YKL067W, strain YNK1, active compounds read low): 0.91
normalized growth (locus YKL101W, strain HSL1, active compounds read low): 0.98
normalized growth (locus YKL193C, strain SDS22, active compounds read low): 0.983
normalized growth (locus YKL203C, strain TOR2, active compounds read low): 0.976
normalized growth (locus YLR113W, strain HOG1, active compounds read low): 0.991
normalized growth (locus YLR133W, strain CKI1, active compounds read low): 0.96
normalized growth (locus YLR403W, strain SFP1, active compounds read low): 0.9
normalized growth (locus YML070W, strain DAK1, active compounds read low): 0.917
normalized growth (locus YMR001C, strain CDC5, active compounds read low): 0.977
normalized growth (locus YMR205C, strain PFK2 (second series), active compounds read low): 0.952
normalized growth (locus YMR277W, strain FCP1, active compounds read low): 0.952
normalized growth (locus YNL006W, strain LST8, active compounds read low): 0.967
normalized growth (locus YNL020C, strain ARK1, active compounds read low): 0.95
normalized growth (locus YNL161W, strain CBK1, active compounds read low): 0.991
normalized growth (locus YNL183C, strain NPR1, active compounds read low): 1.01
normalized growth (locus YNL207W, strain RIO2, active compounds read low): 0.959
normalized growth (locus YNL222W, strain SSU72, active compounds read low): 0.956
normalized growth (locus YNL307C, strain MCK1 (second series), active compounds read low): 0.916
normalized growth (locus YOL078W, strain AVO1, active compounds read low): 0.982
normalized growth (locus YOL136C, strain PFK27, active compounds read low): 0.928
normalized growth (locus YOR061W, strain CKA2, active compounds read low): 0.943
normalized growth (locus YOR119C, strain RIO1, active compounds read low): 0.923
normalized growth (locus YOR231W, strain MKK1, active compounds read low): 0.904
normalized growth (locus YOR329C, strain SCD5, active compounds read low): 0.986
normalized growth (locus YPL031C, strain PHO85, active compounds read low): 0.876
normalized growth (locus YPL153C, strain RAD53, active compounds read low): 0.835
normalized growth (locus YPL204W, strain HRR25, active compounds read low): 0.828
normalized growth (locus YPL209C, strain IPL1, active compounds read low): 0.991
normalized growth (locus YPL256C, strain CLN2, active compounds read low): 0.983
normalized growth (locus YPR025C, strain CCL1, active compounds read low): 0.981
normalized growth (locus YPR106W, strain ISR1, active compounds read low): 1.01
normalized growth (locus YPR111W, strain DBF20, active compounds read low): 1.02
normalized growth (strain NNK1, active compounds read low): 0.984
normalized growth (strain TSCII, active compounds read low): 0.97

FC(F)(F)c1ccc(-n2cncn2)nc1
normalized growth [3]: 1.03
normalized growth [4]: 1.01
normalized growth [1]: 1
normalized growth [5]: 0.988
normalized growth [6]: 1.01
normalized growth [7]: 1.01
normalized growth (locus YGR229C, strain SMI1, active compounds read low): 1.01
normalized growth [2]: 1.09
normalized growth [8]: 1.02
normalized growth [9]: 1.01
normalized growth [10]: 1.02
normalized growth [11]: 0.99
normalized growth [12]: 1.04
normalized growth [13]: 1
normalized growth [14]: 1.24 [resistant] (active)
normalized growth [15]: 1.01
normalized growth [16]: 1.07
normalized growth [17]: 1.01
normalized growth [18]: 1.01
normalized growth [19]: 1.08
normalized growth [20]: 0.996
normalized growth [21]: 1.07
normalized growth [22]: 1
normalized growth [23]: 1.04
normalized growth (locus YOL006C, strain TOP1, active compounds read low): 1.25
normalized growth [24]: 1.07
normalized growth [25]: 1
normalized growth [26]: 1.15

Cc1onc(-c2c(F)cccc2Cl)c1C(=O)N1CCN(c2ncccc2C(F)(F)F)CC1
normalized growth [3]: 0.98
normalized growth [4]: 0.975
normalized growth [1]: 0.977
normalized growth (locus YDL134C, strain PPH21, active compounds read low): 0.993
normalized growth [5]: 0.972
normalized growth [6]: 0.952
normalized growth [7]: 1.01
normalized growth [2]: 0.928
normalized growth [8]: 0.964
normalized growth [9]: 0.988
normalized growth [10]: 1
normalized growth [11]: 1.01
normalized growth (locus YKL190W, strain CNB1, active compounds read low): 1
normalized growth [12]: 0.993
normalized growth [13]: 0.987
normalized growth [14]: 1.02
normalized growth [15]: 0.98
normalized growth [16]: 0.969
normalized growth [17]: 0.984
normalized growth [18]: 1.01
normalized growth [19]: 1.07
normalized growth [20]: 1
normalized growth [21]: 0.965
normalized growth [22]: 0.977
normalized growth [23]: 0.99
normalized growth [24]: 0.977
normalized growth [25]: 1.08
normalized growth [26]: 0.993
